Source: PubChem BioAssay
The source made the active and inactive calls.

Key:
[1] = biological target: Albumin (Bos taurus) (UniProt P02769); assay: compounds binding labelled BSA control protein – biochemical, small-molecule microarray, Alexa647 label, 635/667 nm fluorescence, artefact control for SMM control protein annotation, profiling panel (AID 1118); conditions: BSA-A647 binding, fluorescence 635 nm, higher = more signal;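 also: score merges 667 nm emission intensity and signal-to-noise per printed compound spot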
Chain of Albumin (Bos taurus) (P02769 whole entry, looked up): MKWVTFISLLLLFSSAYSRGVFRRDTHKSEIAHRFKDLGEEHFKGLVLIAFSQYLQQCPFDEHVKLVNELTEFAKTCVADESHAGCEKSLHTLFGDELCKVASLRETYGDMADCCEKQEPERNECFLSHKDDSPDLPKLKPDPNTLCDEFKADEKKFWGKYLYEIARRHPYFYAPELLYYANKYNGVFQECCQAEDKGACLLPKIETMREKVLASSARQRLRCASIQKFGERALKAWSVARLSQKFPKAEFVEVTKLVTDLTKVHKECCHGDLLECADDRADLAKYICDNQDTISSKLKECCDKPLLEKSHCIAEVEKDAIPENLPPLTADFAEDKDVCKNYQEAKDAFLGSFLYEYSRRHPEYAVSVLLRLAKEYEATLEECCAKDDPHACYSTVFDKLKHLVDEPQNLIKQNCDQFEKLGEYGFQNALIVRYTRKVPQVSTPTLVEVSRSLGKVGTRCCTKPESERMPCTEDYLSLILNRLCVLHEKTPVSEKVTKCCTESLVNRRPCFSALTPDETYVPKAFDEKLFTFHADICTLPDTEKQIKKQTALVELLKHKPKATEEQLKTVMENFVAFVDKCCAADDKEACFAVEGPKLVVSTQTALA

[2] = probe aXIP binding to arrayed compounds – biochemical, NeuroSMM set, 635/667 nm fluorescence, primary screen (AID 1119); conditions: small-molecule microarray, higher = more signal, called active from +8 up or from −8 down;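 also: probe is the protein aXip251-270 applied at 1 µg/mL to compound-printed slides; binding of probe to printed compounds measured as 667 nm fluorescence plus signal to noise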
[3] = probe aNOTCH3 binding on compound microarray – biochemical, small-molecule microarray, 635/667 nm fluorescence, primary screen (AID 1120); conditions: higher = more signal;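 also: probe is a biotin-tagged antibody raised against NOTCH3 rather than NOTCH3 protein; score merges spot fluorescence near 667 nm with spot signal to noise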
[4] = probe aNOTCH2 binding on compound microarray – biochemical, small-molecule microarray, 635/667 nm fluorescence, primary screen (AID 1121); conditions: higher = more signal;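 also: score merges feature fluorescence read at 667 nm with its signal to noise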
[5] = biological target: Carbonic anhydrase 2 (Homo sapiens) (UniProt P00918); assay: compounds binding carbonic anhydrase 2 – biochemical, small-molecule microarray, Alexa647-labelled CAII, profiling panel (AID 1122); conditions: CAII-A647 binding fluorescence, higher = more signal
[6] = COS7 lysate on small-molecule microarray, probe aHis, 635 nm (AID 1123); conditions: COS7 cell lysate, fluorescence, higher = more signal;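 also: z-score combines 667nm fluorescence intensity with signal-to-noise per printed compound spot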
[7] = probe aLAP1 signal on lysate-treated microarray – cell lysate, small-molecule microarray, COS7 lysate, primary screen (AID 1124); conditions: probe aLAP1, fluorescence, higher = more signal;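 also: lysate comes from COS7 cells expressing LAP1 and is applied at 0.3 µg/mL; score merges spot fluorescence near 667 nm with signal-to-noise over triplicate slides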
[8] = system: Sam68 (KHDRBS1); assay: compounds binding KHDRBS1 protein – biochemical, small-molecule microarray, 635 nm fluorescence, primary screen (AID 1125); conditions: higher = more signal;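 also: score merges 667 nm channel intensity with signal to noise over triplicate slides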
[9] = system: Chordin-like protein 2 (CHRDL2); assay: compounds binding chordin-like 2 – biochemical, small-molecule microarray, 635 nm fluorescence, primary screen (AID 1126); conditions: fluorescence 635 nm, higher = more signal;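 also: printed compound slides probed with Chrdl2 protein at 4 µg/mL for 1 h at 4 C; score merges 667 nm emission intensity with signal to noise over three replicate slides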
[10] = biological target: Concanavalin-A (Canavalia ensiformis) (UniProt P02866); assay: compounds binding concanavalin A lectin – biochemical, small-molecule microarray, Alexa647 label, 635 nm, artefact control for SMM control protein annotation, primary screen (AID 1127); conditions: ConA-A647 binding fluorescence, higher = more signal;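 also: z combines 667 nm emission intensity with signal-to-noise across three replicate slides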
Chain of Concanavalin-A (Canavalia ensiformis) (P02866 whole entry, looked up): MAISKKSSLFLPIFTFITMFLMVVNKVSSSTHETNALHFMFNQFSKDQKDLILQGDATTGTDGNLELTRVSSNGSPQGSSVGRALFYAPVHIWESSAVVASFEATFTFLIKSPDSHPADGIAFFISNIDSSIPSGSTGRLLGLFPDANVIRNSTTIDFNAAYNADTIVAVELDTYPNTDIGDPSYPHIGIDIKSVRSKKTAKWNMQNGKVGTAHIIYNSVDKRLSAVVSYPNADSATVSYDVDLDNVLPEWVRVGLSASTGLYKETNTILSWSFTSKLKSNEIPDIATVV

[11] = compounds binding Alexa647 anti-His antibody – biochemical, small-molecule microarray, 635 nm fluorescence, artefact control for SMM control protein annotation, primary screen (AID 1128); conditions: higher = more signal;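 also: score merges feature fluorescence with signal-to-noise for each printed compound spot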
[12] = system: Human papillomavirus type 1a E7 protein (residues 1-88); assay: HPV1a E7 small-molecule binders, primary screen, biochemical, small-molecule microarray, residues 1-88, 635 nm (AID 1129); conditions: small-molecule microarray binding, fluorescence 635 nm; higher = more signal
[13] = biological target: Focal adhesion kinase 1 (Homo sapiens) (UniProt Q05397); assay: PTK2 protein binding on printed compound slides – biochemical, small-molecule microarray, 635/667 nm fluorescence, BSA, DTT, primary screen (AID 1130); conditions: 635 nm fluorescence, higher = more signal;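 also: composite of spot emission at 667 nm and signal to noise over triplicate slides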
Chain of Focal adhesion kinase 1 (Homo sapiens) (Q05397 whole entry, looked up): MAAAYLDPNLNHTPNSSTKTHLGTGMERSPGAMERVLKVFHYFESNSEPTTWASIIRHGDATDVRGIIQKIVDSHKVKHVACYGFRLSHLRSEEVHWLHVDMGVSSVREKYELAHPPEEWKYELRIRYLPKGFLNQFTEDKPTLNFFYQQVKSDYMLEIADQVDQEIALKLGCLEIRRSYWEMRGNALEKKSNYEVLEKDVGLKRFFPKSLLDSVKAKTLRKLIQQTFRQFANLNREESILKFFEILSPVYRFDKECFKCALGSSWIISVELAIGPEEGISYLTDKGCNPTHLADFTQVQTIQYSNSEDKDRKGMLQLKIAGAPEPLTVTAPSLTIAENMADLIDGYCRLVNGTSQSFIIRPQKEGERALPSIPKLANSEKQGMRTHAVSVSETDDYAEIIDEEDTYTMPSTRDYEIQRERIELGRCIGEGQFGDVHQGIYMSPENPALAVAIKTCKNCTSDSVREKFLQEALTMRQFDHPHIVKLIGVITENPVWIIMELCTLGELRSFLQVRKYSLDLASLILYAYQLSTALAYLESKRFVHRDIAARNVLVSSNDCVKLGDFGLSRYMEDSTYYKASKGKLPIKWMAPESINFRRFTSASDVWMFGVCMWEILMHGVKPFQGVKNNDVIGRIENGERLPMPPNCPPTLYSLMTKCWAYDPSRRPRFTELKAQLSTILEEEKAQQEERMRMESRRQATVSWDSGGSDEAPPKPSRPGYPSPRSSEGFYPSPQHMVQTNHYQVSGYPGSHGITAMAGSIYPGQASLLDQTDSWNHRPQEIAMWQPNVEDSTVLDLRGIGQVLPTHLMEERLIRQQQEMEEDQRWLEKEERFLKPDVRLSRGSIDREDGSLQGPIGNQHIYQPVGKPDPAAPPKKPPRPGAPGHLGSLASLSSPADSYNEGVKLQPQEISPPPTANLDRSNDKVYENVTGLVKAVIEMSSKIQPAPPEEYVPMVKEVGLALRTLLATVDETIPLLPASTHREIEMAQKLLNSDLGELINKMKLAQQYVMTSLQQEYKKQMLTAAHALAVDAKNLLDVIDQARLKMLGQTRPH

[14] = system: Fibrinogen (Alexa647-labelled); assay: Alexa647-fibrinogen binding to printed small molecules – biochemical, small-molecule microarray, 635/667 nm fluorescence, artefact control for SMM control-protein annotation, profiling panel (AID 1131); conditions: fibrinogen-A647 binding fluorescence, higher = more signal;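 also: z-score merges 667 nm fluorescence with per-spot signal-to-noise over triplicate slides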
[15] = biological target: Follistatin (Homo sapiens) (UniProt P19883); assay: FST protein binding to printed compounds – biochemical, small-molecule microarray, 635/667 nm fluorescence, primary screen (AID 1132); conditions: 635 nm fluorescence, higher = more signal
Chain of Follistatin (Homo sapiens) (P19883 whole entry, looked up): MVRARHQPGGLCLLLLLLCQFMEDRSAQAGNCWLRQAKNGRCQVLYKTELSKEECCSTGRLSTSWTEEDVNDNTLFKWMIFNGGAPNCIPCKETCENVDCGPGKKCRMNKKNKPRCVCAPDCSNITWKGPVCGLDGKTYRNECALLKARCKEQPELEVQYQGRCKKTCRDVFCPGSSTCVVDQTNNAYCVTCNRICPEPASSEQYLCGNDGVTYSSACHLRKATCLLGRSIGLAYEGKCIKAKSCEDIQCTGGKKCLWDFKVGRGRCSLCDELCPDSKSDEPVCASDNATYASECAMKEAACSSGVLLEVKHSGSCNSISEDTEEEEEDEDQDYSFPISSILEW

[16] = biological target: Fibroblast growth factor 2 (Homo sapiens) (UniProt P09038); assay: basic fibroblast growth factor binding to printed compounds – biochemical, small-molecule microarray, 635/667 nm fluorescence, primary screen (AID 1133); conditions: FGF2, fluorescence 635/667, higher = more signal
Chain of Fibroblast growth factor 2 (Homo sapiens) (P09038 whole entry, looked up): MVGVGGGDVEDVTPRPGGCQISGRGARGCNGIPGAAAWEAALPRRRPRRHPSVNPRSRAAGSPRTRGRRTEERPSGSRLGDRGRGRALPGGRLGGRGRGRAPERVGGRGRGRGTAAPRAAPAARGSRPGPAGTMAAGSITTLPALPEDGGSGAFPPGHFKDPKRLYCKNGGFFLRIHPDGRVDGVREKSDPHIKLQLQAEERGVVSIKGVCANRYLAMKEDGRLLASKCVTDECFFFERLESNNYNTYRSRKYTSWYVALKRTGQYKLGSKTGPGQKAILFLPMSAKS

[17] = JC-1 mitochondrial potential readout, lung cancer cells – cell-based, A549, JC-1 fluorescence, basal, 24 h, 100 nL, profiling panel (AID 1138); conditions: higher = more signal;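 also: A549 lung adenocarcinoma cells under basal conditions with no added stimulus; test concentration not given here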
[18] = system: Lefty1; assay: Lefty1 protein binding to printed compounds – biochemical, small-molecule microarray, 635/667 nm fluorescence, primary screen (AID 1139); conditions: fluorescence 635/667, higher = more signal
[19] = system: wheat germ agglutinin (Triticum aestivum), Alexa647-labelled; assay: Alexa647-WGA lectin binding to printed small molecules – biochemical, small-molecule microarray, 635/667 nm fluorescence, artefact control for SMM control-protein annotation, profiling panel (AID 1140); conditions: WGA-A647 binding, 635 nm fluorescence, higher = more signal;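 also: score merges 667 nm feature emission with signal to noise over triplicate slides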
[20] = biological target: Luciferin 4-monooxygenase (Photinus pyralis) (UniProt P08659); assay: inhibition of purified Photinus pyralis luciferase – biochemical, luminescence, purified enzyme, 2006 set, primary screen (AID 1141); conditions: purified firefly luciferase, SteadyGlo luminescence, 30 min; higher = more signal, called active from +8 up or from −8 down;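 also: cell-free assay with purified firefly luciferase at 100 ng per well in PBS; test concentration not given here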
Chain of Luciferin 4-monooxygenase (Photinus pyralis) (P08659 whole entry, looked up): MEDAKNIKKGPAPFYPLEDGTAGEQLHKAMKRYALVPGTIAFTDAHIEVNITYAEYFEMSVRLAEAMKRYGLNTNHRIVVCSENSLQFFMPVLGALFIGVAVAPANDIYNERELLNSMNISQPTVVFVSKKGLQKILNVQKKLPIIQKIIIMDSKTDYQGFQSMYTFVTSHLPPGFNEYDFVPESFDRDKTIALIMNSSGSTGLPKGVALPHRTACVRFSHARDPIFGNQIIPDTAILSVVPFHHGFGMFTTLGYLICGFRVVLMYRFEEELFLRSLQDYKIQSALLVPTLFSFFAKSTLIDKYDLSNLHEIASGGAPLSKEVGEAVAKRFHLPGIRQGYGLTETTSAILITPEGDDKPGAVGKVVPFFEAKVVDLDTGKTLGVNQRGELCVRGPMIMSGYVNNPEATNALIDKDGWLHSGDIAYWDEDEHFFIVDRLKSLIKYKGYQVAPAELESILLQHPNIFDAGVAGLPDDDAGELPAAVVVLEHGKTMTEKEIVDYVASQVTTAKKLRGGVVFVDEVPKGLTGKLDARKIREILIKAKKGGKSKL

Row | Structure (SMILES) | composite z-score [1] | composite Z-score [2] | composite z-score [3] | composite z-score [4] | composite z-score [5] | composite z-score [6] | composite z-score [7] | composite z-score [8] | composite z-score [9] | composite z-score [10] | composite z-score [11] | composite z-score [12] | composite z-score [13] | composite z-score [14] | composite z-score [15] | composite z-score [16] | z-score [17] | composite z-score [18] | composite z-score [19] | z-score [20]
1 | C=CCNC(=O)[C@@H]1[C@H]2C(=O)O[C@H](c3ccccc3)[C@H](c3ccccc3)N2[C@H](c2ccc(O)cc2)[C@@]12C(=O)Nc1ccc(C#CCNC(N)=O)cc12 | 0.118 | 0.0219 (inactive) | -0.169 | -0.166 | 0.352 | 0.636 | 0.73 | 0.512 | -0.671 | 0.0889 | -0.22 | -0.222 | 0.186 | -0.609 | 0.842 | -0.598 | -1.27 | 0.538 | 0.414 | -0.895 (inactive)
2 | COc1cc2c(cc1OC)CN(C(=O)[C@@H]1[C@H]3C(=O)O[C@H](c4ccccc4)[C@H](c4ccccc4)N3[C@H](c3ccc(O)cc3)[C@@]13C(=O)Nc1ccccc13)CC2 | 0.551 | 0.799 (inactive) | -0.0647 | -0.117 | 0.622 | 1.74 | 0.169 | 0.751 | 0.257 | 1.13 | 0.948 | 1.21 | 0.684 | 0.962 | 0.421 | 0.246 | -0.379 | 0.259 | 0.965 | 0.81 (inactive)
3 | COc1cc2c(cc1OC)CN(C(=O)[C@H]1[C@@H]3C(=O)O[C@@H](c4ccccc4)[C@@H](c4ccccc4)N3[C@@H](c3ccc(O)cc3)[C@]13C(=O)Nc1ccc(C#CCCO)cc13)CC2 | 0.184 | 0.274 (inactive) | 0.176 | -0.0474 | 0.213 | 1.46 | 0.127 | 1.24 | 0.077 | 0.964 | 1.31 | 1.21 | 0.055 | 0.807 | 1.12 | 0.0827 | -0.824 | 0.0938 | 0.943 | 1.1 (inactive)
4 | C[C@H]1NC(=O)[C@@]23C(=O)N[C@@H](Cc4ccccc4)C2[C@H](C)[C@@]2(C)O[C@H]2C3/C=C/C/C=C\CNC(=O)[C@@H]2CCCN2C1=O (stereo not given in full) | -0.274 | 0.542 (inactive) | -0.229 | -0.14 | 0.507 | 0.0441 | -0.301 | 0.574 | 0.258 | 1.13 | -0.224 | 0.303 | 0.0122 | 0.859 | 1.05 | 0.692 | 0.419 | 0.946 | 0.765 | 0.193 (inactive)
5 | C[C@H]1C2[C@H](Cc3ccccc3)NC(=O)[C@]23C(=O)N[C@H](Cc2ccccc2)C(=O)N2CCC[C@H]2C(=O)NC/C=C\C/C=C/C3[C@@H]2O[C@]12C (stereo not given in full) | 0.157 | 0.0894 (inactive) | -0.0613 | 0.0022 | 0.0997 | -0.0175 | 0.249 | 0.194 | 0.132 | 0.78 | 0.102 | -0.338 | 1.11 | 0.354 | 0.559 | 0.212 | 0.367 | 0.302 | 0.737 | -0.587 (inactive)
6 | CCCC[C@@H]1C[C@H]1[C@@H](NC(=O)C(C)(C)C)c1ccc(C(F)(F)F)cc1 | 0.315 | -0.414 (inactive) | -0.222 | -0.0986 | 0.289 | 0.834 | 0.0265 | -0.305 | -2.05 | -0.0101 | 1.73 | 0.779 | 0.702 | -0.27 | -1.57 | -1.4 | -1.08 | -0.722 | -0.372 | -3.32 (inactive)
7 | CC(C)C[C@@H]1NC(=O)[C@H](C(C)C)NC(=O)[C@@]23C(=O)N[C@@H](Cc4ccccc4)C2[C@H](C)[C@@]2(C)O[C@H]2C3/C=C/CC/C=C/CNC1=O (stereo not given in full) | 0.371 | 0.131 (inactive) | 0.0694 | -0.126 | 0.532 | 1.28 | -0.0375 | 1.29 | 0.806 | 0.271 | 0.65 | 0.466 | 0.262 | 0.972 | 1.29 | 1.53 | 0.276 | 1.15 | 0.229 | -0.219 (inactive)
8 | C=CC(=C)[C@H]1Oc2ccccc2S(=O)(=O)N2CCC[C@@H]12 | 0 | 0.0556 (inactive) | -0.0588 | -0.156 | -0.293 | -0.284 | -0.0098 | -0.973 | 0.634 | -0.285 | -0.133 | -0.492 | -0.139 | 0.224 | 0.434 | 0.0668 | 0.16 | 0.201 | 0.023 | -0.261 (inactive)
9 | CC(C)[Si](C#Cc1ccc(Oc2ccccc2)cc1)(O[Si](C#Cc1ccc(Oc2ccccc2)cc1)(C(C)C)C(C)C)C(C)C | 0.216 | 0.387 (inactive) | -0.0188 | -0.037 | 0.603 | 0.407 | 0.115 | 0.562 | 0.156 | -0.76 | 1.69 | 0.701 | 0.0273 | 0.654 | 0.218 | 0.925 | 0.108 | 1.07 | 0.372 | -0.637 (inactive)
10 | COC(=O)[C@@]1(Cc2ccc(OC)cc2)[C@H]2c3cc(C(=O)N(C)C)n(Cc4ccccn4)c3C[C@H]2CN1C(=O)c1ccccc1 | 0.972 | 0.655 (inactive) | 0.0674 | 0.293 | 0.89 | 3.14 | 1.03 | -0.0453 | -0.855 | -0.0204 | 1.57 | 0.451 | 1.44 | 0.547 | -0.363 | -0.567 | 0.332 | -0.805 | 1.35 | 1.6 (inactive)
11 | COCCOC(=O)N1C(=O)[C@@]2(c3ccccc31)[C@H](C(=O)N1CCc3cc(OC)c(OC)cc3C1)[C@H]1C(=O)O[C@H](c3ccccc3)[C@H](c3ccccc3)N1[C@@H]2c1ccc(OCCO)cc1 | 0.843 | -0.386 (inactive) | -0.0343 | -0.0903 | 0.486 | 2.59 | 0.953 | 1.32 | 0.417 | 1.09 | 2.67 | 1.22 | 0.789 | 0.896 | 1.25 | 1.1 | -0.382 | 0.492 | 0.722 | -1.76 (inactive)
